{"source": "the supplement of paper PMC8728848", "assay_in_all_cases": "glycan array binding signal (z-score within array); higher = stronger binding", "conditions_in_all_cases": "glycan notation: IUPAC condensed, linker removed", "key": {"Gal6S(b1-4)GlcNAc6S": {"biological_target": "Gal6S(b1-4)GlcNAc6S", "how_it_was_run": "(§1)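 From the Consortium for Functional Glycomics database, 3228 arrays were curated, keeping only those whose protein sequence was available. Binding is given as a within-array Z-score averaged across arrays sharing a protein sequence and across linkers. Negative Z-scores can be read as non-binding.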"}, "GalNAc(b1-4)GlcNAc6S": {"biological_target": "GalNAc(b1-4)GlcNAc6S", "how_it_was_run": "as §1"}, "[1]": {"biological_target": "GlcNAc(b1-2)Man(a1-3)[GlcNAc(b1-2)Man(a1-6)]Man(b1-4)GlcNAc(b1-4)[Fuc(a1-6)]GlcNAc", "how_it_was_run": "as §1"}, "[2]": {"biological_target": "GlcNAc(b1-2)[GlcNAc(b1-6)]Man(a1-6)[GlcNAc(b1-2)Man(a1-3)]Man(b1-4)GlcNAc(b1-4)GlcNAc", "how_it_was_run": "as §1"}, "[3]": {"biological_target": "GlcNAc(b1-2)[GlcNAc(b1-6)]Man(a1-6)[GlcNAc(b1-2)Man(a1-3)]Man(b1-4)GlcNAc(b1-4)[Fuc(a1-6)]GlcNAc", "how_it_was_run": "as §1"}, "[4]": {"biological_target": "GlcNAc(b1-3)Gal(b1-4)GlcNAc(b1-3)Gal(b1-4)GlcNAc", "how_it_was_run": "as §1"}, "[5]": {"biological_target": "GlcNAc(b1-3)Gal(b1-4)GlcNAc(b1-3)Gal(b1-4)GlcNAc(b1-2)[GlcNAc(b1-3)Gal(b1-4)GlcNAc(b1-3)Gal(b1-4)GlcNAc(b1-6)]Man(a1-6)[GlcNAc(b1-3)Gal(b1-4)GlcNAc(b1-3)Gal(b1-4)GlcNAc(b1-2)Man(a1-3)]Man(b1-4)GlcNAc(b1-4)[Fuc(a1-6)]GlcNAc", "how_it_was_run": "as §1"}, "[6]": {"biological_target": "GlcNAc(b1-3)Gal(b1-4)GlcNAc(b1-3)Gal(b1-4)GlcNAc(b1-3)Gal(b1-4)GlcNAc(b1-2)Man(a1-3)[GlcNAc(b1-3)Gal(b1-4)GlcNAc(b1-3)Gal(b1-4)GlcNAc(b1-3)Gal(b1-4)GlcNAc(b1-2)Man(a1-6)]Man(b1-4)GlcNAc(b1-4)GlcNAc", "how_it_was_run": "as §1"}, "[7]": {"biological_target": "GlcNAc(b1-3)Gal(b1-4)GlcNAc(b1-6)[GlcNAc(b1-3)]Gal(b1-4)GlcNAc", "how_it_was_run": "as §1"}, "[8]": {"biological_target": "GlcNAc(b1-4)GlcNAc(b1-4)GlcNAc", "how_it_was_run": "as §1"}, "[9]": {"biological_target": "Man(a1-2)Man(a1-6)[Man(a1-3)]Man(a1-6)[Man(a1-2)Man(a1-2)Man(a1-3)]Man(b1-4)GlcNAc(b1-4)GlcNAc", "how_it_was_run": "as §1"}, "[10]": {"biological_target": "Man(a1-3)[Man(a1-6)]Man(a1-6)[Man(a1-2)Man(a1-3)]Man(b1-4)GlcNAc(b1-4)GlcNAc", "how_it_was_run": "as §1"}, "Man(b1-4)GlcNAc": {"biological_target": "Man(b1-4)GlcNAc", "how_it_was_run": "as §1"}, "[11]": {"biological_target": "Neu5Ac(a2-3)Gal(b1-3)GlcNAc(b1-2)Man", "how_it_was_run": "as §1"}, "[12]": {"biological_target": "Neu5Ac(a2-3)Gal(b1-3)[Fuc(a1-4)]GlcNAc", "how_it_was_run": "as §1"}, "[13]": {"biological_target": "Neu5Ac(a2-3)Gal(b1-3)[Fuc(a1-4)]GlcNAc(b1-3)Gal(b1-4)[Fuc(a1-3)]GlcNAc", "how_it_was_run": "as §1"}, "[14]": {"biological_target": "Neu5Ac(a2-3)Gal(b1-4)GlcNAc(b1-3)Gal", "how_it_was_run": "as §1"}, "[15]": {"biological_target": "Neu5Ac(a2-3)Gal(b1-4)GlcNAc(b1-6)[Gal(b1-3)]GalNAc", "how_it_was_run": "as §1"}, "Neu5Ac(a2-6)Gal(b1-4)Glc": {"biological_target": "Neu5Ac(a2-6)Gal(b1-4)Glc", "how_it_was_run": "as §1"}, "[16]": {"biological_target": "Neu5Ac(a2-6)Gal(b1-4)GlcNAc(b1-2)Man(a1-3)[Man(a1-6)]Man(b1-4)GlcNAc(b1-4)GlcNAc", "how_it_was_run": "as §1"}, "[17]": {"biological_target": "Neu5Ac(a2-6)Gal(b1-4)GlcNAc(b1-2)Man(a1-6)[Gal(b1-4)GlcNAc(b1-2)Man(a1-3)]Man(b1-4)GlcNAc(b1-4)GlcNAc", "how_it_was_run": "as §1"}, "[18]": {"biological_target": "Neu5Ac(a2-6)Gal(b1-4)GlcNAc(b1-3)Gal(b1-4)GlcNAc", "how_it_was_run": "as §1"}, "[19]": {"biological_target": "Neu5Ac(a2-6)Gal(b1-4)GlcNAc(b1-3)Gal(b1-4)GlcNAc(b1-3)GalNAc", "how_it_was_run": "as §1"}, "[20]": {"biological_target": "Neu5Ac(a2-8)Neu5Ac(a2-3)Gal(b1-3)GalNAc(b1-4)[Neu5Ac(a2-3)]Gal(b1-4)Glc", "how_it_was_run": "as §1"}, "[21]": {"biological_target": "Neu5Ac9Ac(a2-3)Gal(b1-4)GlcNAc", "how_it_was_run": "as §1"}, "[22]": {"biological_target": "Neu5Gc(a2-3)Gal(b1-3)GlcNAc", "how_it_was_run": "as §1"}, "[23]": {"biological_target": "Neu5Gc(a2-3)Gal(b1-4)GlcNAc(b1-3)Gal(b1-4)GlcNAc(b1-2)Man(a1-3)[Neu5Gc(a2-3)Gal(b1-4)GlcNAc(b1-3)Gal(b1-4)GlcNAc(b1-2)Man(a1-6)]Man(b1-4)GlcNAc(b1-4)GlcNAc", "how_it_was_run": "as §1"}, "[24]": {"biological_target": "Neu5Gc(a2-3)Gal(b1-4)[Fuc(a1-3)]GlcNAc", "how_it_was_run": "as §1"}}, "note": "About 410 targets per protein were measured; listed, in parts, are those with the strongest signals and a random draw of the rest."}
{"binder": "Mermaid2 (Stilbonema majum) (protein) MGSSHHHHHHSSGLVPRGSHMAASGWLRSPQGTVVKLYRRSLSWSKADEFCKDVDGRLVVDRTADMHLFLIKNVLKEKKSRVWVGLRRTAPHSRTWIWSDGTRQNEDDLNTNLWLRDEPNDAAGEEECALFMYSPWEKAWGLNDYLCRGGCRSYQFICEKGIR", "values": [{"measurement": "glycan array binding signal (z-score)", "setting": "Gal6S(b1-4)GlcNAc6S", "value": -0.12}, {"measurement": "glycan array binding signal (z-score)", "setting": "GalNAc(b1-4)GlcNAc6S", "value": 4.64}, {"measurement": "glycan array binding signal (z-score)", "setting": "[1]", "value": 0.316}, {"measurement": "glycan array binding signal (z-score)", "setting": "[2]", "value": -0.776}, {"measurement": "glycan array binding signal (z-score)", "setting": "[3]", "value": -0.217}, {"measurement": "glycan array binding signal (z-score)", "setting": "[4]", "value": -0.357}, {"measurement": "glycan array binding signal (z-score)", "setting": "[5]", "value": 0.522}, {"measurement": "glycan array binding signal (z-score)", "setting": "[6]", "value": -0.346}, {"measurement": "glycan array binding signal (z-score)", "setting": "[7]", "value": -0.719}, {"measurement": "glycan array binding signal (z-score)", "setting": "[8]", "value": 0.454}, {"measurement": "glycan array binding signal (z-score)", "setting": "[9]", "value": -0.4}, {"measurement": "glycan array binding signal (z-score)", "setting": "[10]", "value": 0.111}, {"measurement": "glycan array binding signal (z-score)", "setting": "Man(b1-4)GlcNAc", "value": 5.41}, {"measurement": "glycan array binding signal (z-score)", "setting": "[11]", "value": -0.619}, {"measurement": "glycan array binding signal (z-score)", "setting": "[12]", "value": -0.173}, {"measurement": "glycan array binding signal (z-score)", "setting": "[13]", "value": 3.06}, {"measurement": "glycan array binding signal (z-score)", "setting": "[14]", "value": -0.777}, {"measurement": "glycan array binding signal (z-score)", "setting": "[15]", "value": 6.1}, {"measurement": "glycan array binding signal (z-score)", "setting": "Neu5Ac(a2-6)Gal(b1-4)Glc", "value": -0.397}, {"measurement": "glycan array binding signal (z-score)", "setting": "[16]", "value": -0.03}, {"measurement": "glycan array binding signal (z-score)", "setting": "[17]", "value": -0.551}, {"measurement": "glycan array binding signal (z-score)", "setting": "[18]", "value": -0.49}, {"measurement": "glycan array binding signal (z-score)", "setting": "[19]", "value": -0.709}, {"measurement": "glycan array binding signal (z-score)", "setting": "[20]", "value": -0.435}, {"measurement": "glycan array binding signal (z-score)", "setting": "[21]", "value": -0.505}, {"measurement": "glycan array binding signal (z-score)", "setting": "[22]", "value": -0.34}, {"measurement": "glycan array binding signal (z-score)", "setting": "[23]", "value": -0.883}, {"measurement": "glycan array binding signal (z-score)", "setting": "[24]", "value": 3.71}]}
